Data on ten compounds can be found in PubChem BioAssay.

Unmarked numbers belong to inactive results.

A short description of this assay: CREB reporter modulators without forskolin, primary screen, cell-based, PC12, CRE-LacZ reporter, unstimulated (AID 1145). The following applies: no forskolin, luminescence, 4.5 h, higher = more signal, called active from +8 up or from −8 down.
As to `CC(CCN1CCCc2nc(C)c(C)cc21)=NOC(C)CN1CCCCc2nc(C)c(C)cc21` (stereo not given), the z-score is -0.31.

Consider `CCN1C(=O)[C@@H]2[C@H]3C(=CC[C@@H]2C1=O)C1(OCCCO1)[C@H]1O[C@H]1[C@H]3O`, for which the z-score is 0.196.

Regarding `Cc1ccc(S(=O)(=O)N[C@@H]2COC(=O)[C@@H](C)COC(=O)CC=C[C@H]2C)cc1`, the z-score was -0.116.

For `COC(=O)C1=C(C)N(Cc2ccccc2)[C@]23O[C@](C(=O)OC)(C(=O)N2[C@@H]1c1ccccc1)C(C(=O)OC)=C3C(=O)OC`, the z-score was 1.92.

Regarding `CC(C)CON=C1C[C@@H](O)[C@@H](O)[C@@H]2[C@@H]3C(=O)N(c4ccc(F)cc4F)C(=O)[C@@H]3CC[C@H]12`, the z-score is -1.29.

`CCOC(=O)CCN1C(=O)[C@H]2[C@H]3[C@H](O)[C@H](O)CC(=NOCC(C)C)[C@H]3CC[C@H]2C1=O`: the z-score was -0.0187.

Take `CC(C)=CCCC(C)=CCON=C1C[C@@H](O)[C@@H](O)[C@@H]2[C@@H]3C(=O)N(C(C)(C)C)C(=O)[C@@H]3CC[C@H]12`: the z-score is 0.7.

In the case of `C[C@H]1CC[C@H]2C(=O)O[C@H](COc3ccc(C(C)(C)C)cc3)CN2[C@@H]1c1ccc(Br)cc1`, the z-score was 1.72.

As to `COC(=O)CC=C[C@@H](C)[C@@H](C=NO[C@@H]1O[C@H](COC(C)=O)[C@@H](OC(C)=O)[C@H](OC(C)=O)[C@H]1OC(C)=O)NS(=O)(=O)c1ccc(C)cc1`, the z-score was 7.64.

For `CCOC(=O)[C@H](CC(C)C)NC(=O)CCC1CC(OC(=O)NCc2cccc3ccccc23)CC2(CCCC(COC(=O)NCc3ccncc3)O2)O1` (stereo not given in full), the z-score is 0.562.
